Five compounds from PubChem BioAssay AID1700 (The Scripps Research Institute Molecular Screening Center, 2009) can be followed below.

SMILES strings stand for the structures. The whole screen tested about 290,000 compounds, of which about 670 (0.23%) were called active. Many of the other results were omitted from the sample, so actives are more common in it than they were. Unmarked numbers belong to inactive results.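 The calls were made as follows: active = inhibition above a per-plate limit of that plate's mean compound inhibition plus 3 SD (cut at about 60% in these data); inactive = the rest.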

The assay in a line: KLF5 expression inhibitors, primary screen, DLD-1 cells, luminescence (AID 1700).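 Also: 0% = DMSO wells and 100% = LY294002 at 200 µM; higher means less KLF5 promoter-driven luciferase light.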 The following applies: DLD-1 KLF5 promoter-luciferase reporter, at 5 µM, active compounds read high. On the technique in general: A reporter such as luciferase makes a cellular process visible.
The inhibition is the change of the read-out against control, counted positive when it falls. On to `CCCCCCCCCCCCn1ccc(=N)cc1`, for which the inhibition was 75.9% (active). `COc1ccc(N2C(=O)/C(=C/c3ccco3)C(=O)NC2=S)cc1`: the inhibition is -5.05%. For the compound `COc1cc2nc(N3CCN(C(=O)[C@@H]4CCCO4)CC3)nc(N)c2cc1OC`, the inhibition was -16.5%. Next, `O=C1NC(=O)C(CCc2ccccn2)(Cc2cccc(Cl)c2Cl)C(=O)N1c1ccc(Br)cc1` (stereo not given): -5.72%; `CCN(CC)c1ccc([N+](=O)[O-])c2cccnc12`: -21%.
